From PubChem BioAssay (NCATS)
Records with an inconclusive call do not appear. Where a call stands in place of a potency, no number is given. The source made the active and inactive calls. Unless noted, calls follow the shape of the dose curve; as a rule, active = well fitted curve in the direction sought with a large enough effect; inconclusive = small, poorly fitted or top-dose-only effect, or another doubt; inactive = no such curve, though single readings can be large; an effect the other way counts as inactive or inconclusive.

What was measured:
[1] = target: Methanococcus maripaludis chaperonin (MmCpn) (UniProt Q6LX38); test: High-Throughput Screening for Modulators of Cytosolic Chaperonin Activity: MmCpn Primary Screen (AID 488978);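 also: 50 nM MmCpn enzyme hydrolysing 30 µM ATP at 37 °C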
Method in brief: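 ADP formation read by HTRF Transcreener, 665/590 nm emission after 320 nm excitation. Enzyme: archaeal chaperonin at 50 nM final; substrate ATP 30 uM final; 10 min, 37C, after 5 min compound preincubation at RT.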

[2] = target: Transient receptor potential cation channel subfamily V member 1 (Homo sapiens) (UniProt Q8NER1); test: HTS Assay for Compounds that Act as Enhancers of the Vanilloid Receptor 1 (AID 488979)
Method in brief: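 TRPV1-expressing cells loaded with Fluo-8 calcium dye; compounds added and calcium influx read kinetically for 3 min (agonist phase), then capsaicin at EC20 added and read 2 min more for enhancement. Fluorescence ex 480/em 520 nm.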

[3] = target: Thyrotropin receptor (Homo sapiens) (UniProt P16473); test: qHTS Assay for Antagonists of the Thyroid Stimulating Hormone Receptor (AID 488980); also: series mostly up to about 58 µM
Method in brief: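 TSHR-HEK293 cells; 70 uM RO 20-1724 PDE inhibitor; compound + EC80 TSH (4 nM final); anti-cAMP cryptate antibody/cAMP-d2 in lysis buffer, 30 min RT; HTRF 665/620 nm read.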

[4] = target: D(1A) dopamine receptor (Homo sapiens) (UniProt P21728); test: HTS Assay for Allosteric Agonists of the Human D1 Dopamine Receptor: Primary Screen for Agonists (AID 488981)
Method in brief: (§1)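 Tetracycline-induced HEK293 T-REx cells force-coupled to calcium signalling were incubated overnight at 30 C and dye-loaded at room temperature. Calcium flux over 180 s after compound addition flagged agonists; a further 180 s read after EC20 dopamine flagged potentiators.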

[5] = target: D(1A) dopamine receptor (Homo sapiens) (UniProt P21728); test: HTS Assay for Allosteric Agonists of the Human D1 Dopamine Receptor: Primary Screen for Potentiators (AID 488982); also: potency is read from the fitted curve at half-maximal effect
Method in brief: as §1

[6] = target: D(1A) dopamine receptor (Homo sapiens) (UniProt P21728); test: HTS Assay for Allosteric Agonists of the Human D1 Dopamine Receptor: Primary Screen for Antagonists (AID 488983);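 also: calcium flux response to an EC80 dopamine challenge measured with no-wash dye; nearly all actives have a fitted effect of over 65% in size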; also: potency is read from the fitted curve at half-maximal effect
Method in brief: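 Cells are induced with tetracycline and incubated overnight at 30 C, then loaded with calcium dye for 30 to 90 minutes at room temperature. Compound addition is followed by a 180 s read, then an EC80 dopamine addition and another 180 s read.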

[7] = Validation screen for small molecules that induce genotoxicity in human embryonic kidney (HEK293T) cells expressing luciferase-tagged ELG1 (AID 493106)
Method in brief: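 Luminescence from an ELG1-luciferase fusion serves as the read-out, rising when genetic stress elevates ELG1 protein. HEK293T reporter cells (2,000 per well) received 23 nL compound, incubated 16 hr at 37 °C, then ONE-Glo for 30 min at room temperature.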

[8] = target: ATPase family AAA domain-containing protein 5 (Homo sapiens) (UniProt Q96QE3); test: Validation screen for small molecules that inhibit ELG1-dependent DNA repair in human embryonic kidney (HEK293T) cells expressing luciferase-tagged ELG1 (AID 493107); also: nearly all actives have a fitted effect of over 70% in size; also: potency is read from the fitted curve at half-maximal effect
Method in brief: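 Luminescence from ONE-Glo, developed 30 min at room temperature, served as read-out of ELG1-luciferase levels. Beforehand, reporter HEK293T cells received 5-fluorouridine plus test compound for 16 hr at 37 °C.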

[9] = target: Thyrotropin-releasing hormone receptor (Homo sapiens) (UniProt P34981); test: qHTS for Small Molecule Agonists and Allosteric Enhancers of Human TRH Receptor: Validation Screen for Agonists (AID 493127;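 active = calcium activation more than 3 SD above the typical response in the agonist read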;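 also: intracellular calcium rise by fluo-8 fluorescence before TRH EC20 addition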); conditions: TRH receptor agonist cell assay; at 2 µM; stronger effect = higher value
Method in brief: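 Cells 2000/well, 10% FCS, 18 h 33.5C/5% CO2 → fluo-8 Ca dye, RT 30 min–1.5 h → FDSS baseline 10 × 1 s → compound added → 230 cycles (1 s/cycle) agonist mode. TRH controls.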

[10] = Nrf2 qHTS screen for inhibitors: Validation (AID 493153; active = well fitted inhibition curve with a large enough effect in the main read-out, with a control signal flat, not every such curve was filed as active); conditions: Potency: luciferase luminescence; viability change: measured here: cytotoxicity max response
Method in brief: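 Luminescence from an ARE-firefly luciferase reporter in A549 cells gives Nrf2 inhibition; an earlier CellTiter-Fluor fluorescent read flags cytotoxicity. Cells in 5% FBS OPTI-MEM received compound dilution series for 18-24 h at 37°C.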

[11] = qHTS for Inhibitors of Cell Surface uPA Generation: Validation Assay (AID 493164)
Method in brief: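 RAW 264.7 cells (4000/well) were plated overnight, then exposed for 18 h at 37 C, 5% CO2 to compounds in a 7-point 1:5 titration (2.45 nM–38.3 uM final). Intracellular ATP was read by ATP-Lite luminescence.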

[12] = target: Galactokinase (Homo sapiens) (UniProt P51570); test: qHTS Validation Assay for Inhibitors of Human Galactokinase (GALK) (AID 493189)
Method in brief: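 Luminescence from leftover ATP (Kinase-Glo Plus, 10 min) served as read-out after a 1 h room-temperature reaction of 5 nM GALK, 100 uM galactose and 35 uM ATP at pH8.0.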

[13] = target: Peptidyl-prolyl cis-trans isomerase NIMA-interacting 1 (Homo sapiens) (UniProt Q13526); test: qHTS Validation Assay to Find Inhibitors of Pin1 (AID 504536; active = well fitted inhibition curve with a large enough effect in the polarisation, with a control signal flat, not every such curve was filed as active; the % refers to the polarisation; also: potency is read from the fitted curve at half-maximal effect)
Method in brief: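 Fluorescence polarization competition: compounds (titration) displace HiFluor-488-labeled Pin1-1b peptide from Pin1 (0.3 uM final) in pH 7.5 HEPES buffer with DTT, 10 min at room temperature; %Activity normalized to no-enzyme wells, curves fitted.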

[14] = target: Phosphoglycerate kinase, glycosomal (Trypanosoma brucei brucei) (UniProt P07378); test: qHTS Validation Assay to Find Inhibitors of Phosphoglycerate Kinase (AID 504547); also: potency is read from the fitted curve at half-maximal effect
Method in brief: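 Substrate/PGK mix plus compound; reaction started with GAPDH (100nM final) to form 1,3-BPG; 60 min RT; Kinase-Glo Plus 10 min; luminescence. TEA 100mM pH 7.6, MgCl2 5mM, Tween-20 0.01%.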

[15] = target: phosphoglycerate mutase (Leishmania major) (UniProt Q4Q090); test: qHTS Validation Assay to Find Inhibitors of Phosphoglycerate Mutase (AID 504548); conditions: Potency: inhibition qHTS; also: series mostly up to about 58 µM
Method in brief: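 Lm PGAM 1.25nM final; 100 mM TEA pH 7.6, 5 mM MgCl2, 0.01% Tween-20; 45 min RT; Kinase-GloPlus, 10 min; end-point luminescence. Enzyme-free wells as negative controls.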

[16] = target: Chromobox protein homolog 1 (Homo sapiens) (UniProt P83916); test: qHTS Validation Assay for Inhibitors of HP1-beta Chromodomain Interactions with Methylated Histone Tails (AID 488953); also: nearly all actives have a fitted effect of over 50% in size; also: potency is read from the fitted curve at half-maximal effect
Method in brief: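 50 nM HP1-beta + 50 nM biotin-H3(1-18)K9me3, PBS pH 7.4, 0.01% Tween-20, 30 min RT; compound added, 30 min RT; AlphaScreen beads 10 ug/mL final, 30 min dark; luminescence read.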

[17] = Inducers of the Endoplasmic Reticulum Stress Response (ERSR) in human glioma: Validation (AID 504836)
Method in brief: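 Stably transfected U87-MG human glioma cells carrying a GRP78-based luminescent sensor were seeded at 1000 cells/well, pin-dosed with compounds and incubated 16 h. Luciferase reagent was then added, and end-point luminescence was read after 10 min at room temperature.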

[18] = Validation screen for small molecules that induce DNA re-replication in SW480 colon adenocarcinoma cells (AID 504364)
Method in brief: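 250 cells/well; compound pinned in; 48 hr, 37 C, 5% CO2; Hoechst added, 40 min; nuclear fluorescence imaged, 405 ex / 500-530 em; re-replication scored as increase in high-intensity nuclei.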

[19] = target: ATP-dependent 6-phosphofructokinase (Trypanosoma brucei brucei) (UniProt O15648); test: qHTS Assay to Find Inhibitors of T. brucei phosphofructokinase: hit validation (AID 492961);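 also: luminescence reports ADP formed as PFK phosphorylates fructose-6-phosphate with ATP; series mostly up to about 51 µM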
Method in brief: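 Reaction: 0.1 M triethanolamine pH 8.0, 5 mM MgCl2, F6P 0.5 mM, ATP 0.1 mM, PFK 1.25 nM, 45 min RT. Read-out: ADP-Glo luminescence. Analysis: concentration-response fits, classed by r2 and efficacy.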

Chain of Thyrotropin receptor (Homo sapiens) (P16473 whole entry, looked up): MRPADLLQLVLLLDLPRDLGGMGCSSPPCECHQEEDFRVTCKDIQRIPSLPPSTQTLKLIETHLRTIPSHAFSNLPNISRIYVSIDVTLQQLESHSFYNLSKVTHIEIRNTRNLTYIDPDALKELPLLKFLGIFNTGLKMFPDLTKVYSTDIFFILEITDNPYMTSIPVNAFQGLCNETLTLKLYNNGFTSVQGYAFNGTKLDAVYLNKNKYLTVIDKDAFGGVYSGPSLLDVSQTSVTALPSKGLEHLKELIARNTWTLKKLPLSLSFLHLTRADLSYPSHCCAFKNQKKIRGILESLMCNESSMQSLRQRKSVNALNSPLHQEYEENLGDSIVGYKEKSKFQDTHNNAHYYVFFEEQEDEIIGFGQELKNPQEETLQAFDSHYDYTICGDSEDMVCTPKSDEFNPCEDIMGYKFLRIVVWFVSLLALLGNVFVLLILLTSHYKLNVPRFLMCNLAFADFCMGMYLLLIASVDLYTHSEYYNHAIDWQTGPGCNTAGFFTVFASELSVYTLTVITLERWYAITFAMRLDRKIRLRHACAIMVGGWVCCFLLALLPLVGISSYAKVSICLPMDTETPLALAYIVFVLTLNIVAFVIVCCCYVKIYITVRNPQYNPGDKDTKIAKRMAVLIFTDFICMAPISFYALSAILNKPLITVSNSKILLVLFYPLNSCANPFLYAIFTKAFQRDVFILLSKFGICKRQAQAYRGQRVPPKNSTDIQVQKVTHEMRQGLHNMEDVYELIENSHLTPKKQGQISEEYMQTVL
Chain of Transient receptor potential cation channel subfamily V member 1 (Homo sapiens) (Q8NER1 whole entry, looked up): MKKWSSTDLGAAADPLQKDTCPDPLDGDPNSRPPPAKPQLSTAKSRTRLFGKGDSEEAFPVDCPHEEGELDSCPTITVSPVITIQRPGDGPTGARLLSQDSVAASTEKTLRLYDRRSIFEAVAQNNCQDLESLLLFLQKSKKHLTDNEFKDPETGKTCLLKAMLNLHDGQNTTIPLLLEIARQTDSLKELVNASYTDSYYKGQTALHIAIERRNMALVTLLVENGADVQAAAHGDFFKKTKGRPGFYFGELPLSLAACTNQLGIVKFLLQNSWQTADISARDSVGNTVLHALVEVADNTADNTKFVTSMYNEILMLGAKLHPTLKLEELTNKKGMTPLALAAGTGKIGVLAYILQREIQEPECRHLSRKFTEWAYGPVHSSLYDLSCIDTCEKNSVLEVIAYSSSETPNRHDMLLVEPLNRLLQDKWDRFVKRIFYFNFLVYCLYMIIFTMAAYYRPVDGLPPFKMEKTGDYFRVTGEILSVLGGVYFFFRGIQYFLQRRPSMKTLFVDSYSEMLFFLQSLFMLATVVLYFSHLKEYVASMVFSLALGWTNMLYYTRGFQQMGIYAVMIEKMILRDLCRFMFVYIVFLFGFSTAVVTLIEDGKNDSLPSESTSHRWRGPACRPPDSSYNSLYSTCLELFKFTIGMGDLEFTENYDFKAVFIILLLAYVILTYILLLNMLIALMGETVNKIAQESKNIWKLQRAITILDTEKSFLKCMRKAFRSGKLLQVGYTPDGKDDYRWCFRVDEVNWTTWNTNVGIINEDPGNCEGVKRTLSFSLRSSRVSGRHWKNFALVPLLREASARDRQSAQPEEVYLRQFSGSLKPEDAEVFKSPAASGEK
Chain of ATPase family AAA domain-containing protein 5 (Homo sapiens) (Q96QE3 whole entry, looked up, the tested form may be a part): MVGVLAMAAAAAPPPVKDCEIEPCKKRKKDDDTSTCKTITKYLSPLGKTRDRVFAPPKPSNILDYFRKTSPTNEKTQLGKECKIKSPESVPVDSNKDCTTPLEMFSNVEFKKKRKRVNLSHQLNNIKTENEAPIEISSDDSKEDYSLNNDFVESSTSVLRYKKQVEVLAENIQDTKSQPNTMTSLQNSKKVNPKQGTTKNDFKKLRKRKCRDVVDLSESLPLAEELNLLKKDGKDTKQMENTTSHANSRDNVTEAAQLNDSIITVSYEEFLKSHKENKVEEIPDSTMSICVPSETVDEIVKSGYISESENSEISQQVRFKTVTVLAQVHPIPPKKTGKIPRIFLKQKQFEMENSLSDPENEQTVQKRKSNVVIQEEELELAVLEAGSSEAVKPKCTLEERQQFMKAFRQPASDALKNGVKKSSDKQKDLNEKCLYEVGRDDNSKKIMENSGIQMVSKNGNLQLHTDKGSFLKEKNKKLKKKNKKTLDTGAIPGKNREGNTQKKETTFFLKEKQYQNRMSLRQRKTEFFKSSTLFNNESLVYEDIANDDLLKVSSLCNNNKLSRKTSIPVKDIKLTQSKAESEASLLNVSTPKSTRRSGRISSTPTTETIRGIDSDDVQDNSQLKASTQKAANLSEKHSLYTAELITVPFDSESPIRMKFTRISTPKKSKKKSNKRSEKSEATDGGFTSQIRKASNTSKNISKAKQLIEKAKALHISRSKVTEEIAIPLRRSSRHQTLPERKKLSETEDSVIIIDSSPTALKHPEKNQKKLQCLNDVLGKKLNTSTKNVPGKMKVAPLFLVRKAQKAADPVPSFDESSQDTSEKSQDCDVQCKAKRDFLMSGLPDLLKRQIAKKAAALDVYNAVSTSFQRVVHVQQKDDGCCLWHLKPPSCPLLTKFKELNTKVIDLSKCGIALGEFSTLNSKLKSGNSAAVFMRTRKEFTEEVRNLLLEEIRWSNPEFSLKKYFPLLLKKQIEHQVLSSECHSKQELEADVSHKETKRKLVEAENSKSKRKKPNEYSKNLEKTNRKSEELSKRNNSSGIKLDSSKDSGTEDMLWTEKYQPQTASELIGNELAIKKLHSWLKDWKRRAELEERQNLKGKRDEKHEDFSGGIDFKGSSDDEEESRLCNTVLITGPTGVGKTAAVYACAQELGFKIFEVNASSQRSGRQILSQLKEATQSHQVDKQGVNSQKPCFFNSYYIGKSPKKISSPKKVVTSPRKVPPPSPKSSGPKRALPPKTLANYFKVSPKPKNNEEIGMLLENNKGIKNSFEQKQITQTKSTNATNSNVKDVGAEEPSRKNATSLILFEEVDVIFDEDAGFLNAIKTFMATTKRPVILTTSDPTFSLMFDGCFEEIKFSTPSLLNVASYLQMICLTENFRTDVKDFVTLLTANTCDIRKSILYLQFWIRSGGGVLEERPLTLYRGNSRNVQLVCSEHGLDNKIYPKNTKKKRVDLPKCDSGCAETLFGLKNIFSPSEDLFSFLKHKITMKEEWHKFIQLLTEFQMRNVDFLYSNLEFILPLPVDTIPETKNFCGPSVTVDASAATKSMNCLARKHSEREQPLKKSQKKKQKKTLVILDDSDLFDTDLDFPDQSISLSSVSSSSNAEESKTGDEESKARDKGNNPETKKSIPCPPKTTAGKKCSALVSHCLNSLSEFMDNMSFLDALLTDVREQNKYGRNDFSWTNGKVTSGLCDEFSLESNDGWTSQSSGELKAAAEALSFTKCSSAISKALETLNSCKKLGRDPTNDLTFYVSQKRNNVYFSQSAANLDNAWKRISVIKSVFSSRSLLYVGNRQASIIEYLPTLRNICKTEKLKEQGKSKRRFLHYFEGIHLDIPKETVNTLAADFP
Chain of Phosphoglycerate kinase, glycosomal (Trypanosoma brucei brucei) (P07378 whole entry, looked up): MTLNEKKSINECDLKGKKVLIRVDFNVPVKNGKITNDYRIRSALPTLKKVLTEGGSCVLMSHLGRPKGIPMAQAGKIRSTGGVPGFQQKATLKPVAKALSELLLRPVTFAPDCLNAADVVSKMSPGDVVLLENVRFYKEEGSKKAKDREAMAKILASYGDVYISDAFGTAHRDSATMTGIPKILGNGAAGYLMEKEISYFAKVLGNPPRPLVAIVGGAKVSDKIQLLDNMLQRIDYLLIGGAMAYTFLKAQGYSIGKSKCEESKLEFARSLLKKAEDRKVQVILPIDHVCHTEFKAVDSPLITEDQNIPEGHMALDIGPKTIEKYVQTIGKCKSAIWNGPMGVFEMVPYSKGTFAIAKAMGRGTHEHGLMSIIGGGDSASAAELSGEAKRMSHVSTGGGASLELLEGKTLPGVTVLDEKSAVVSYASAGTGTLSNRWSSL
Chain of phosphoglycerate mutase (Leishmania major) (Q4Q090 1-553): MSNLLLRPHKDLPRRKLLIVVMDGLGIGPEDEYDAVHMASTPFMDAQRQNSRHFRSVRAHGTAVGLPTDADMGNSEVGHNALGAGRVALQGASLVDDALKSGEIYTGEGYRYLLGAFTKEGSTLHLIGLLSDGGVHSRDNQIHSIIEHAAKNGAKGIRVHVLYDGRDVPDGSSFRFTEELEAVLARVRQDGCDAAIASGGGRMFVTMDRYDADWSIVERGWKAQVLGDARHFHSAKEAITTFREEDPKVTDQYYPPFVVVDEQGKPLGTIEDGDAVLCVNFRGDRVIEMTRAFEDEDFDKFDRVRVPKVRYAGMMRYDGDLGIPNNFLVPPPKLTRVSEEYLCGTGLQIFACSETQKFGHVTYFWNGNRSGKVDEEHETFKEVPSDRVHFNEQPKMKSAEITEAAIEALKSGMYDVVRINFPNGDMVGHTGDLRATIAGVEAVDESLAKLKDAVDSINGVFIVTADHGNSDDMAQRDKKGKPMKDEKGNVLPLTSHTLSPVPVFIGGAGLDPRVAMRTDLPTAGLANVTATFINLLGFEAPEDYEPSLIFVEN
Chain of Chromobox protein homolog 1 (Homo sapiens) (P83916 whole entry, looked up): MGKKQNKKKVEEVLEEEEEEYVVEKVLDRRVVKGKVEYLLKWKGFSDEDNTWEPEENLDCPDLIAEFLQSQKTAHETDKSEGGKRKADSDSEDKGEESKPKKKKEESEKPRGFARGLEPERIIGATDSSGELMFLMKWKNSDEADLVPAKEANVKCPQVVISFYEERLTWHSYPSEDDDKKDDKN
Chain of D(1A) dopamine receptor (Homo sapiens) (P21728 whole entry, looked up): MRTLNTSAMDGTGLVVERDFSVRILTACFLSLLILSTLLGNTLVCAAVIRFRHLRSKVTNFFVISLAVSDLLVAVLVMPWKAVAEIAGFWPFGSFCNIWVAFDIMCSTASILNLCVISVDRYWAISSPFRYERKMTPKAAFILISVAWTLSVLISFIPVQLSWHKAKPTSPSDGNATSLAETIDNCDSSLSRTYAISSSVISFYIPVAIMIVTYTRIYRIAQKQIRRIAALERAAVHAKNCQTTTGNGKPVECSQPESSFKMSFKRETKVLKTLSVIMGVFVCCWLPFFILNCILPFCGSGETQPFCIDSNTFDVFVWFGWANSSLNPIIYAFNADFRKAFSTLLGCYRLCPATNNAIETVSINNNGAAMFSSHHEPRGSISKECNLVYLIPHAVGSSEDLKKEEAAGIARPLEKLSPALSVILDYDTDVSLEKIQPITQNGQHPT

Structure (SMILES)	outcome [1]	outcome [2]	outcome [3]	Potency [4]	Potency [5]	Potency [6]	Potency [7]	Potency [8]	activation [9]	Potency [10]	viability change [10] [%]	outcome [11]	outcome [12]	Potency [13]	Potency [14]	Potency [15]	Potency [16]	outcome [17]	Potency [18]	Potency [19]
Cc1[nH]c2ccc(O)cc2c1CCN	inactive	inactive	inactive	inactive	inactive	inactive	inactive	inactive	0.812% (inactive)	inactive	-7.71	inactive	inactive	inactive	inactive	inactive				
N#CCCN				inactive	inactive	inactive	inactive			inactive	-4.25	inactive		inactive	inactive	inactive	inactive	inactive		
CC(C)(O)[C@@H]1C2OC(=O)[C@@H]1[C@]1(O)C[C@H]3O[C@]34C(=O)O[C@H]2[C@]14C (tested in a mixture with another compound)	inactive			inactive	inactive	inactive	inactive	inactive		inactive	-3	inactive		inactive	inactive	inactive				
CCN1C[C@@]2(COC)C3[C@@H](OC)C4[C@@H]1C3([C@@H]1C[C@]3(O)[C@H](OC(=O)c5ccccc5)[C@@H]1[C@]4(OC(C)=O)[C@@H](O)[C@@H]3OC)[C@H](OC)C[C@H]2O				inactive		inactive	inactive	inactive		inactive	0.88	inactive		inactive	inactive	inactive	inactive	inactive		
CCCCCCC(C)(C)c1ccc([C@@H]2C[C@H](O)CC[C@H]2CCCO)c(O)c1	inactive	inactive		inactive		inactive	inactive	16.4 µM (active)	1.06% (inactive)	inactive	3.03	inactive	inactive	inactive	inactive	inactive		inactive	inactive	
NCCCP(=O)(O)O	inactive	inactive	inactive	inactive	inactive	inactive	inactive	inactive	0.562% (inactive)	inactive	0.331	inactive	inactive	inactive	inactive	inactive		inactive		
C/C(O)=C(\C#N)C(=O)Nc1cc(Br)ccc1Br	inactive	inactive	inactive	inactive	inactive	inactive	inactive		0.0625% (inactive)			inactive	inactive	inactive	inactive	inactive		inactive		
CC(N)[C@H](O)c1ccc(O)c(O)c1 (some centres undefined)	inactive	inactive		inactive	inactive	inactive	inactive	inactive	1.12% (inactive)	inactive	-3.08	inactive	inactive	13.5 µM (active)	7.57 µM (active)	inactive		inactive		
C[C@@H]1O[C@@H](O[C@H]2C[C@@H](O)[C@]3(CO)[C@@H]4C(CC[C@]3(O)C2)[C@@]2(O)CC[C@H]([C@@H]3COC(=O)C3)[C@@]2(C)C[C@H]4O)[C@H](O)[C@H](O)[C@H]1O (some centres undefined)				inactive	inactive	inactive	inactive	2.06 µM (active)				inactive		inactive	inactive	inactive	inactive	inactive		
Ic1ccccc1CNC1C2CCN(CC2)C1C(c1ccccc1)c1ccccc1 (centres undefined)					4.11 µM (active)		inactive	16.4 µM (active)	2.31% (inactive)			inactive	inactive	inactive	inactive	inactive	44.7 µM (active)	inactive		
C=CCN1CC[C@]23c4c5ccc(O)c4O[C@@H]2/C(=N/N=C2\CC[C@@]4(O)C6Cc7ccc(O)c8c7[C@@]4(CCN6CC=C)[C@@H]2O8)CC[C@@]3(O)C1C5	inactive	inactive	inactive	inactive	inactive	inactive	inactive		2.38% (inactive)	inactive	-1.45	inactive	inactive		inactive	inactive		inactive		
Cc1sc2ccccc2c1CC1=NCCN1		inactive	inactive	inactive	inactive	10 µM (active)	inactive	inactive	1.12% (inactive)	inactive	-0.892	inactive	inactive	inactive	inactive				inactive	inactive
C[C@H](N)CN1CCc2ccc(Br)cc21	inactive				inactive	inactive	inactive	inactive	0.625% (inactive)	inactive	-2.43	inactive	inactive	inactive	inactive	inactive		inactive	inactive	
CCCN(CCC)[C@H]1CCc2c(F)ccc(O)c2C1		inactive	inactive	inactive	inactive	inactive	inactive	inactive	-3.06% (inactive)	inactive	-8.48	inactive	inactive	inactive	inactive	inactive		inactive		
